Shown are actives, neighbours in structure and some others; about 2.7% of the full set was active somewhere.
PAX8 reporter: PAX8 transcriptional activity inhibition; RMG-I TPO-luciferase reporter, SteadyGlo, 24 h; inhibition, % at 12.6 µM; hit rate 1.2% among 360,000; AID 652154;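 active means mean replicate inhibition at least 60% with every replicate also reaching 60%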;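 further: luciferase light reporting Pax8 driven TPO promoter activity; plate controls were median of neutral control wells for no effect and mitoxantrone controls for full effect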
INS-1E GSIS act: primary screen for activators of insulin secretion dependent on glucose, INS-1E cells, GLuc reporter luminescence. INS-1E GLuc reporter insulin secretion, 2-3 h. hit rate 0.61% among 370,000. AID 743287. activation, % at 16.6 µM;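 active means lowest replicate activation of at least 40%, so every replicate reaches that level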;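 further: 0% = median of neutral control wells and 100% = median of IBMX positive control wells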
HIV Env fusion: inhibitors of HIV Env-mediated cell fusion; HeLa-JRFL Env/CEM21 cell fusion, luciferase; inhibition, % at 12.3 µM; hit rate 1.1% among 360,000; AID 651610;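 active means mean replicate inhibition score of at least 50 and every replicate individually at or above 50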;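 further: 0% = plate neutral controls and 100% = maraviroc near 300 nM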
F508del corr: CFTR F508del correction in bronchial cells; CFBE cells, YFP halide quenching; stimulated with forskolin plus potentiator P3; % fluorescence drop versus neutral controls; activity (quench increase), % at 7.58 µM; hit rate 0.36% among 350,000;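 active means mean added fluorescence quench of at least 8% versus neutral control, with both replicates also reaching 8%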;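 further: cells transiently co-express mutant CFTR-F508del with the halide-sensitive YFP; corrector assay measuring rescue of mutant channel to the surface after 24 h compound exposure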
PGC1a acetyl inh: lowers PGC1a acetylation signal in U2OS cells; AlphaScreen anti-acetyl-lysine; with virally co-expressed GCN5 acetyltransferase; AID 651687; inhibition, % at 15.6 µM; hit rate 0.17% among 350,000;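 active means every replicate shows inhibition of at least 40%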;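 further: 0% = neutral control wells and 100% = positive control wells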
EWS-Fli block: EWS/Fli transcriptional activity inhibition; inhibition, % at 12.6 µM; hit rate 0.67% among 350,000; A673 NR0B1-luciferase reporter, viability-normalised;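 active means mean inhibition of at least 50% after viability correction, with every replicate also passing that limit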;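 further: firefly luciferase signal divided by Alamar Blue viability fluorescence both relative to DMSO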
* marks the source's active call; other numbers are inactive results; ? = inconclusive; / = no result shown; [ ] = another dose, or the depositor's remark.

SMILES | PAX8 reporter | INS-1E GSIS act | HIV Env fusion | F508del corr | PGC1a acetyl inh | EWS-Fli block
COC(=O)[C@@H]1[C@@H](C(=O)OC)C2(c3ccccc3-c3ccccc32)N(c2ccc(Cl)cc2)N1C#N | / | -3 | / | / | 77* | /
CC(C)C[C@@H]1COc2cccc(N3CCN(C)CC3)c2S(=O)(=O)N1 | -5 | 2 | -11 | 12* | / | -2
C/C=C(\C)C(=O)N[C@@H](c1ccccc1)[C@@H](O)C(=O)O[C@H]1C[C@@]2(O)[C@@H](OC(=O)c3ccccc3)C3[C@](C)(C(=O)[C@H](OC(C)=O)C(=C1C)C2(C)C)[C@H](O)C[C@H]1OC[C@@]31OC(C)=O (some centres undefined) | / | / | / | 6 | -8 | 58*
COC(=O)[C@H]1[C@H](CO)[C@H]2Cn3c(ccc(C4=CCCCC4)c3=O)[C@@H]1N2Cc1ccccc1OC | 3 | 5 | / | 2 | / | -7
CC(C)C(NC(=O)C(C(C)C)N(C)C)C(=O)N(C)C(C(=O)N1CCCC1C(=O)N1CCCC1C(=O)NCc1ccccc1)C(C)C (centres undefined) | 76* | -9 | -3 | 3 | 3 | 56*
CC1CC(C)CC(C)C(O)C(C#N)=CC=CCC(C2CCCC2C(=O)O)OC(=O)CC(O)C(C)C1 (centres undefined) | 102* | -27 | 71* | -2 | ? | 47
CC(=O)O[C@@]12CO[C@@H]1C[C@H](OC1OCC(O)C(O)C1O)[C@@]1(C)C(=O)[C@H](O)C3=C(C)[C@@H](OC(=O)[C@H](O)[C@@H](NC(=O)c4ccccc4)c4ccccc4)C[C@@](O)([C@@H](OC(=O)c4ccccc4)C12)C3(C)C (some centres undefined) | / | 4 | / | 3 | -13 | 55*
CN1Cc2cnnn2-c2ccccc2C1C#N (centres undefined) | -7 | 12 | -15 | 3 | 13 | 5
COc1cc(CNCCc2c[nH]c3ccccc23)cc(OC)c1 | 15 | -6 | 61* | -2 | 3 | 23
CCC1CN1P(=O)(N1CCCC1)N1CC1CC (centres undefined) | -4 | 18 | 59* | 5 | 5 | -4
O=C(O)Cc1cnc[nH]1 | -2 | / | 16 | -1 | / | -5
O=C(O)[C@H]1[C@H](CO)[C@H]2Cn3c(ccc(-c4ccncc4)c3=O)[C@@H]1N2C(=O)C1CC1 | -4 | 6 | 11[16.7 µM] | / | / | -1
COC(=O)[C@H]1[C@H](CO)[C@H]2Cn3c(ccc(C4=CCCCC4)c3=O)[C@@H]1N2CCc1ccccc1 | 11 | -8 | / | 3 | / | 1
COc1cc2c(c(OC)c1OC)-c1ccc(O)cc1[C@@H](NC(C)=O)CC2 | 90* | -3 | -246 | 3 | / | 51*
Cc1ccc(-c2cc(-c3ccccc3)cc(-c3ccccc3)[n+]2-c2ccccc2)cc1 | 95* | 4 | 23 | 3 | -23 | 61*
CC(C)NC(=O)N1C[C@@H]2C(c3ccc(Br)cc3)[C@H](C1)N2C (some centres undefined) | / | 22 | / | / | / | /
COC(=O)[C@@H]1[C@@H](CO)[C@@H]2Cn3c(ccc(-c4ccccc4F)c3=O)[C@H]1N2CC1CCCC1 | / | -3 | 7[16.7 µM] | / | / | 8
COC1CCC(OC2CC(C3(C)CCC4(CC(O)C(C)C(C(C)/C=C(\C)C(=O)C(C)CC(C)C(=O)O)O4)O3)OC3(OC(C4OC(O)(CO)C(C)CC4C)CC3C)C2C)OC1C (centres undefined) | 106* | / | 47 | -3 | 1 | 65*
